# Results: PubChem BioAssay AID435019 (Southern Research Specialized Biocontainment Screening …, 2010)
# In all, about 2,300 compounds went through this assay and about 1,200 (52%) were called active. No rule for the calls is given here. The set was probably picked from earlier hits. This is one part of the list. Entries with a potency or affinity are not part of this list.
# Assay: mammalian cell cytotoxicity, dose response, cytotoxicity control for M. tuberculosis inhibitor project (AID 435019);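 also: lower values mean fewer viable cells so more cytotoxicity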
# Details: cytotoxicity counter-screen; series mostly up to 40 µM
row,Structure (SMILES),outcome
1,CCOC(=O)C1=C(C)Nc2nc(SCC(=O)OC)nn2C1c1cc(F)cc(F)c1 (stereo unspecified),inactive
2,CC(=O)Oc1ccc(/C=N\NC(=O)c2cc3c(ccc4ccccc43)o2)cc1,inactive
3,COC(=O)Cc1ccc(NC(=S)Nc2ccccn2)cc1,inactive
4,COc1ccc(NC(=O)ON=C2c3ccccc3-c3ccccc32)cc1,inactive
5,Nc1ccc(N=Nc2ccccc2)c2cccnc12,inactive
6,O=C(Nc1cccc(C(F)(F)F)c1)c1ccc2nc(-c3ccco3)c(-c3ccco3)nc2c1,inactive
7,Nc1cccc(-c2cc3ccccc3oc2=O)c1,inactive
8,CCOC(=O)c1sc(C)c2c(=O)n(CC(=O)c3ccc(Br)cc3)nnc12,inactive
9,NC(N)=Nc1nc(-c2ccccc2)c2ccccc2n1,inactive
10,CCOC(=O)Cn1nc(-c2ccccc2)nc1-c1ccccc1,inactive
11,CCOC(=O)c1ccc(N=Cc2nc3ccccc3n2C)cc1,inactive
12,CCOc1cc(/C=N/Nc2nc(Nc3ccccc3)nc(N3CCCCC3)n2)ccc1OCC(=O)O,inactive
13,COC(=O)[C@@H](NC(=O)c1cc(COc2cncc(Cl)c2)on1)c1ccccc1,inactive
14,O=C(N/N=C\c1ccc[nH]1)c1cncc(Br)c1,inactive
15,O=C(O)C1CC=CCC1C(=O)NNc1ccccc1 (stereo unspecified),inactive
16,O=c1oc2ccccc2c(Nc2ccccc2O)c1[N+](=O)[O-],inactive
17,COc1ccc(NC(=O)C2C3C=CC(O3)C2C(=O)NCc2cccnc2)cc1 (stereo unspecified),inactive
18,CCCC(O)(CCC)C(=O)NNc1ccc(C)cc1,inactive
19,CCc1nnc(NC(=O)CN2CCN(c3nc(-c4ccccc4)cs3)CC2)s1,inactive
20,c1ccc2nc(-c3ccc(-n4ccnc4)cc3)ccc2c1,inactive
21,CCOC(=O)c1c(-c2ccc(OC)cc2)csc1NC(=O)CNCc1ccco1,inactive
22,CCCCOc1ccc(C(=O)Oc2ccc(C)nc2)cc1,inactive
23,O=c1[nH][nH]cc1C=Nc1ccc(Oc2ccccc2)cc1,inactive
24,CN(c1ccccc1)S(=O)(=O)c1cccc(C(=O)NCc2ccccc2CN2CCCC2)c1,inactive

row,Structure (SMILES),outcome
1,CN1C(=O)N(C)c2ccc(C=O)c3cccc1c23,inactive
2,COc1cc2[nH]c(Cl)c([N+](=O)[O-])c2cc1OC,inactive
3,Cc1ccc(C)c(NC(CC(=O)c2ccccc2)C(=O)OCC(=O)c2cccs2)c1 (stereo unspecified),inactive
4,CCOc1ccc(NCc2cccn2-c2nnc(N3CCC(C(=O)NCCCN4C(C)CCCC4C)CC3)s2)cc1 (stereo unspecified),inactive
5,O=C(CSc1nnc(-c2cccs2)o1)NCC1CN(Cc2ccccc2)CCO1 (stereo unspecified),inactive
6,Nc1cc(=O)[nH]c(SCc2csc(-c3ccccc3)n2)n1,inactive
7,CCCOc1cccc(C(=O)NC(=S)Nc2ccc(N3CCN(C)CC3)cc2)c1,inactive
8,CCOC(=O)c1cc(-c2ccc(N3CCOCC3)cc2)nn1-c1ccccc1,inactive
9,CCOC(=O)CNC(=O)C(Cc1ccccc1)NC(=O)OCc1ccccc1 (stereo unspecified),inactive
10,COc1ccc(-c2cc(C3CCN(C(=O)OC(C)(C)C)CC3)[nH]n2)cc1,inactive
11,CCCCCc1ccc(-c2cn(Cc3cccc(OC)c3)nn2)cc1,inactive
12,COc1ccc(C(=O)OCCNC(=O)c2c(Cl)nc3ccccn23)cc1,inactive
13,CCOC(=O)c1sc2nc3n(c(=O)c2c1C)CCC(C)CC3 (stereo unspecified),inactive
14,COc1ccccc1NC(=O)C(C)OC(=O)/C=C/c1ccc2ccccc2n1 (stereo unspecified),inactive
15,CC(OC(=O)c1cc(Cl)ccc1[N+](=O)[O-])C(=O)NC(C)c1ccc(F)cc1 (stereo unspecified),inactive
16,Cn1c(=O)c2cc(NCc3ccccc3)nnc2n(C)c1=O,inactive
17,Cn1c(=O)n(Cc2ccccc2)c(=O)c2c1nc1n2CCCN1C1CCCCC1,inactive
18,Cc1nn(-c2ccccn2)c2c1-c1nc(N3CCOCC3)ncc1CC2,inactive
19,CCOC(=O)CSc1ncc(OC)c(Sc2ccc(OC)cc2)n1,inactive
20,Cc1ccc(-c2c[n+](CC(=O)N3c4ccccc4Sc4ccccc43)c3n2CCC3)cc1,inactive
21,C=CCN1CC[C@]23c4c5ccc(O)c4O[C@H]2/C(=N/NC(=O)c2ccccc2)CC[C@@]3(O)[C@H]1C5,inactive
22,CCOC(=O)c1sc2ncnc(NCC(c3cccs3)N(C)C)c2c1C (stereo unspecified),inactive
23,Cc1cc(C(=O)N/N=C/c2ccc(-c3ccc([N+](=O)[O-])cc3Cl)o2)n[nH]1,inactive
24,Cc1c(Cl)c([N+](=O)[O-])nn1Cc1ccc(C(=O)N/N=C\c2cccc(Br)c2)o1,inactive

row,Structure (SMILES),outcome
1,CCSCc1nnc(SCC(=O)Nc2cccc(SC)c2)n1C,inactive
2,CCn1c(SCC(=O)Nc2ccc3c(c2)oc2ccccc23)nnc1-c1ccc(N)cc1,inactive
3,Clc1cc(Cl)cc(Nc2ncn[nH]2)c1,inactive
4,C/C(CC(=O)Nc1ccc(C)c(Cl)c1)=N\NC(=O)Cc1cnc(N)s1,inactive
5,COc1ccc(C(C)=O)cc1COC(=O)c1ccc2ccccc2n1,inactive
6,Cc1ccc(C)c(NNC(N)=S)c1,inactive
7,O=c1c2c(nc3nc(NCc4ccc(Cl)cc4)[nH]n13)CCC2,inactive
8,COc1ccc(CCNc2cc(-c3ccccc3)nc3ncnn23)cc1,inactive
9,COC(=O)CCCCC1SCC(NC(=O)c2ccccc2)C1=O (stereo unspecified),inactive
10,N#Cc1ccc(CN2CCN(CC(=O)NCCc3ccc(Cl)cc3Cl)CC2)cc1,inactive
11,COc1ccc(SN=C2C(C)=CC(=O)C=C2C)cc1,inactive
12,COC(=O)C1C(O)C(C)C(O)C(C)/C=C\C=C(/C)C(=O)Nc2c(C)c(OC(C)=O)c3c(c2O)C(=O)C(C)=C2OCOC(=C23)/C(C)=C/C(C)(O)C(O)C(C)C1O (stereo unspecified),inactive
13,C/C(=N/Nc1ccnc2cc(Cl)ccc12)c1ccc(O)cc1,inactive
14,CCc1ccc(/C(C)=N/Nc2cc(Cl)nc(C)n2)cc1,inactive
15,Cc1ccc2c(c1)nnn2C1CCN(CC(=O)N2CCN(c3ccc(F)cc3)CC2)CC1,inactive
16,c1ccc(CCN2CN=C(Nc3nc4ccccc4o3)NC2)cc1,inactive
17,C/C(O)=C\c1nc2ccccc2oc1=O,inactive
18,CN1CCC(=NNC(=O)C(=O)Nc2ccccc2F)CC1,inactive
19,O=C(CCN1C(=O)/C(=C/c2ccccc2)SC1=S)Nc1ccccn1,inactive
20,O=C(COC(=O)C1=COCCO1)Nc1cccc(Oc2ccccc2)c1,inactive
21,CCOc1ccc2nc(/N=C/c3nc(-c4ccccc4)oc3O)sc2c1,inactive
22,Cc1ccc(-c2nnc(C)c(N3CCCC3)n2)cc1,inactive
23,O=C(c1cc2ccccc2o1)N1CCN(S(=O)(=O)c2ccc(Cl)s2)CC1,inactive
